Data reported in PubChem BioAssay (NCI).
Compounds without any hit were thinned out: in the full panel of roughly 83,000, 20% have a hit.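 48-hour exposure, single concentration, 96-well plates; percent growth endpoint where 0 means no net growth. Active: below 10.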 Unmarked numbers belong to inactive results. Calls of active or inactive are those of the source.

Test system: HCT-15 colon
Experiment: NCI-60 one-dose screen, 48 h (100 = growth as untreated, 0 = no growth, -100 = all killed)
Conditions: 10 µM
Protocol: Growth inhibition of the HCT-15 human tumor cell line is measured as a screen for anti-cancer activity. Cells are grown in 96 well plates and exposed to the test compound for 48 hours. Compounds are tested at a single concentration, which is 10^-5 M for most compounds. The reported endpoint is percent growth (GI% or GIPRCNT), where numbers from 0 - 100% represent growth inhibition, and numbers from -100% - 0 represent cell death. For example, a value of 40 represents 60% growth inhibition. A value of 0 means no net growth occurred over the course of the experiment. A value of -40 indicates 40% of cells at the beginning of the experiment died by the end of the experiment. A value of -100 means all cells are dead at the end of the experiment.
NCI-60 Human Tumor Cell Lines Screen was performed using the standard one-dose NCI protocol, which is described in more detail at https://dtp.cancer.gov/discovery_development/nci-60/default.htm.
Compounds with GIPRCNT values below 10 were considered active. Activity score was based on GIPRCNT using the following formula: […]
Score is 0 for GIPRCNT values of 100 or above, 50 for GIPRCNT values of 0, and 100 for GIPRCNT values of -100.

| Structure (SMILES) | growth |
| --- | --- |
| O=C(NC1CCCCC1)OCc1c(COC(=O)NC2CCCCC2)c(-c2ccc(Cl)c(Cl)c2)n2c1CCC2 | 33.6% |
| CCOC(=O)Nc1nn[nH]n1 | 91.7% |
| C#CC(C)(O)c1ccc(Cl)cc1 (stereo not given) | 98.4% |
| Cc1ccc(S(=O)(=O)O)c(C)c1 | 104% |
| C=CCNC(=O)c1ccc(OC)cc1 | 108% |
| Nc1ncnc2[nH]ncc12 | 5.92% (active) |
| CCOC(=O)CNN | 108% |
| COC(=O)c1ccc(C(C)C)cc1 | 96.2% |
| O=S(=O)(O)c1ccc(Cl)c(Cl)c1 | 107% |
| O=[N+]([O-])c1ccc(-c2ncc(-c3ccc(Br)cc3)o2)cc1 | 96.5% |
| COc1cc2cc(OC(C)=O)c3cc4c(cc3c2c(OC)c1OC)OCO4 | 99.7% |
| COC(=O)/C=C\C(=O)OC | 107% |
| CCOC(=O)c1ccc(Nc2sc(C(=O)c3cccc([N+](=O)[O-])c3)c(N)c2C#N)cc1 | 32.3% |
| CCOC(=O)C/C(C)=N\O | 103% |
| CC1(C)N=C(N)N=C(N)N1c1cccc(Br)c1 | 32.4% |
| CC(=O)OCC1OC(OC2=C(CC=C(C)C)C(=O)c3ccccc3C2=O)C(OC(C)=O)C(OC(C)=O)C1OC(C)=O (stereo not given) | 12.2% |
| NC(=S)NN=C1CCCC1 | 77.9% |
| O=C(Nc1cc(-c2ccccc2)[nH]n1)c1ccc(Cl)cc1 | 61.4% |
| CC(=O)C1CCCCC1 | 95% |
| O=C(N/N=C\c1cc(Br)cc(Br)c1O)N/N=C/c1cc(Br)cc(Br)c1O | 33.6% |

| Structure (SMILES) | growth |
| --- | --- |
| COc1ccccc1NC(=O)C1=C(C)NC(C)=C(C(=O)Nc2ccccc2OC)C1c1cccc([N+](=O)[O-])c1 | 64.4% |
| COc1cc2cc(c1Cl)N(C)C(=O)C[C@H](OC(=O)[C@H](C)N(C)C(C)=O)[C@]1(C)O[C@H]1[C@H](C)[C@@H]1C[C@@](O)(NC(=O)O1)[C@H](OC)C=C/C=C(\C)C2 | -14.5% (active) |
| CCOc1ccc(Br)cc1/C=N\N=C\c1cc(Br)ccc1OCC | 109% |
| CCCCNC(=O)C(=O)NCCCC | 105% |
| CC1OC(Oc2c(-c3ccc(O)c(O)c3)oc3cc(O)cc(O)c3c2=O)C(O)C(O)C1O (stereo not given) | 113% |
| Nc1nc(OCc2ccccc2)c2[nH]cnc2n1 | 63.7% |
| c1ccc2c(c1)Sc1ccccc1S2 | 105% |
| CC(=O)c1ccc(N=C(C#N)C2=C(O)c3ccccc3C2=O)cc1 | 113% |
| COc1ccc(C(O)c2ccccc2)cc1 (stereo not given) | 100% |
| Cc1cc(O)ccc1O | 108% |
| S=c1sc2ccccc2n1CN1CCCCC1 | 102% |
| CC(=O)Cc1ccc(-c2ccccc2)cc1 | 103% |
| CCCC[P+](c1ccccc1)(c1ccccc1)c1ccccc1 | 99.5% |
| CCCCCCCCCCCCCCCCC1CC(=O)OC1=O (stereo not given) | 107% |
| Cc1nc2ccccc2c2nnc(SCC(=O)N(Cc3ccccc3)c3ccccc3)n12 | 90.4% |
| Nc1ccc(NC(=O)c2cccc(N)c2)cc1 | 101% |
| COc1cc(C2NC(=O)C(C#N)=C(Nc3cccc(C)c3)S2)ccc1O (stereo not given) | 111% |
| CC(C)C1CCCCC1O (stereo not given) | 96% |
| COC(=O)Nc1nc2ccc(C(=O)c3cccs3)cc2[nH]1 | 10.8% |
| O=[N+]([O-])c1cccc2nsnc12 | 103% |
